Reference: PubChem BioAssay
Active and inactive are the calls of the source. Unless noted, no rule for the calls is given here.

Experiments:
[1] = anti-His antibody binders, primary screen, artefact control for SMM control protein annotation, biochemical, small-molecule microarray, 635 nm fluorescence (AID 1128); details: anti-His Alexa647 antibody binding, higher = more signal;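 also: score merges feature fluorescence with signal-to-noise for each printed compound spot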
[2] = system: Human papillomavirus type 1a E7 protein (residues 1-88); experiment: HPV1a E7 small-molecule binders, primary screen, biochemical, small-molecule microarray, residues 1-88, 635 nm (AID 1129); details: small-molecule microarray binding, fluorescence 635 nm; higher = more signal
[3] = biological target: Focal adhesion kinase 1 (Homo sapiens) (UniProt Q05397); experiment: small-molecule microarray binders of FAK, primary screen, biochemical, 635/667 nm fluorescence, BSA, DTT (AID 1130); details: PTK2 binding, 635 nm fluorescence, higher = more signal;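 also: composite of spot emission at 667 nm and signal to noise over triplicate slides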
Sequence of Focal adhesion kinase 1 (Homo sapiens) (Q05397 whole entry, looked up): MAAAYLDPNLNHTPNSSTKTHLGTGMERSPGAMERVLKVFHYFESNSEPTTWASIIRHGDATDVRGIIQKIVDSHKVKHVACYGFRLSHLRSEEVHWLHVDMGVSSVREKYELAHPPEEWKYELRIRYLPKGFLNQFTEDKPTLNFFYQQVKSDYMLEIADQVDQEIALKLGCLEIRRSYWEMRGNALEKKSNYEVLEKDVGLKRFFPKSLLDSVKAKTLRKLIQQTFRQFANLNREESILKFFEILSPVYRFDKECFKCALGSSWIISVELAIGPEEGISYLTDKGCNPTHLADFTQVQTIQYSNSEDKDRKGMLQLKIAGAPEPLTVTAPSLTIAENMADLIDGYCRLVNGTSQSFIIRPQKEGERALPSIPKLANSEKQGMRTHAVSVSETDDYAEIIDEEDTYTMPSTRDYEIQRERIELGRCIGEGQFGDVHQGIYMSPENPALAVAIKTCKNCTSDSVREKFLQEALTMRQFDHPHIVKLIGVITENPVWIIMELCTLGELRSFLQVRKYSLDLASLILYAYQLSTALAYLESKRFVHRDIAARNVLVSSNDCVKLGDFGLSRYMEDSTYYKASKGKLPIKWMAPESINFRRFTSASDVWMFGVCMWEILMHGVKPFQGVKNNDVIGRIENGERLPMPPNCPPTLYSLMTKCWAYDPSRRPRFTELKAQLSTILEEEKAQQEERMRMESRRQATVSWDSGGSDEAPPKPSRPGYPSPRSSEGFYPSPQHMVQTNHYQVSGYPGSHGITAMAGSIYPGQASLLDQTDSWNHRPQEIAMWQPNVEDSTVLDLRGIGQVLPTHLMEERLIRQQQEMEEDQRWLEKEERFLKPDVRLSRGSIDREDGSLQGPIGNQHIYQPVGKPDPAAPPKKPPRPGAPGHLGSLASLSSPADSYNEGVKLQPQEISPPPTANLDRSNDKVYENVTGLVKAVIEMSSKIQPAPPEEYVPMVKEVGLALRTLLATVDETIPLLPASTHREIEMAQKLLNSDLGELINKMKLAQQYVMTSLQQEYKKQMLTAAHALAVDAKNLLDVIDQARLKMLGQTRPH

[4] = system: Fibrinogen (Alexa647-labelled); experiment: fibrinogen binders on compound microarrays, profiling panel, artefact control for SMM control-protein annotation, biochemical, small-molecule microarray, 635/667 nm fluorescence (AID 1131); details: fibrinogen-A647 binding fluorescence, higher = more signal;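 also: z-score merges 667 nm fluorescence with per-spot signal-to-noise over triplicate slides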
[5] = biological target: Follistatin (Homo sapiens) (UniProt P19883); experiment: follistatin binders on small-molecule microarrays, primary screen, biochemical, small-molecule microarray, 635/667 nm fluorescence (AID 1132); details: FST binding, 635 nm fluorescence, higher = more signal
Sequence of Follistatin (Homo sapiens) (P19883 whole entry, looked up): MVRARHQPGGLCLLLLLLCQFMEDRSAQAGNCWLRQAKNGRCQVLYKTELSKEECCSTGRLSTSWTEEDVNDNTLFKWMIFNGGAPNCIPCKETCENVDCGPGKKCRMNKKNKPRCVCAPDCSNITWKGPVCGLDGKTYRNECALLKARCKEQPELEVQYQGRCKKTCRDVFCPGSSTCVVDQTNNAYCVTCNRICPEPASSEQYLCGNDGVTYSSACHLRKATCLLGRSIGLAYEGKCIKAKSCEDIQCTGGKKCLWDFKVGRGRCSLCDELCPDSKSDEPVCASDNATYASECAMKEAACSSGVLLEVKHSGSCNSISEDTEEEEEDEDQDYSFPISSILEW

[6] = biological target: Fibroblast growth factor 2 (Homo sapiens) (UniProt P09038); experiment: FGF2 binders on small-molecule microarrays, primary screen, biochemical, small-molecule microarray, 635/667 nm fluorescence (AID 1133); details: small-molecule microarray binding, FGF2, fluorescence 635/667; higher = more signal
Sequence of Fibroblast growth factor 2 (Homo sapiens) (P09038 whole entry, looked up): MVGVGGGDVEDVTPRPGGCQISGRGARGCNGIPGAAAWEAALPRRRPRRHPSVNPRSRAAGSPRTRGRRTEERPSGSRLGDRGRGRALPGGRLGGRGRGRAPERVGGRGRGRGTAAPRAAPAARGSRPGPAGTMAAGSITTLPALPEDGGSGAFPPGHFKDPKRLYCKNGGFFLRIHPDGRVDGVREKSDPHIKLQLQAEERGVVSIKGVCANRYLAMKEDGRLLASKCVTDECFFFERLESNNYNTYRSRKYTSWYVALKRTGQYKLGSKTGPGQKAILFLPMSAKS

[7] = mitochondrial membrane potential change in A549 cells, profiling panel, cell-based, JC-1 fluorescence, basal, 24 h, 100 nL (AID 1138); details: higher = more signal;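 also: A549 lung adenocarcinoma cells under basal conditions with no added stimulus; test concentration not given here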
Lefty1 = Lefty1 binders on small-molecule microarrays, primary screen, biochemical, small-molecule microarray, 635/667 nm fluorescence (AID 1139); details: small-molecule microarray binding, fluorescence 635/667; higher = more signal
[8] = system: wheat germ agglutinin (Triticum aestivum), Alexa647-labelled; experiment: wheat germ agglutinin binders on compound microarrays, profiling panel, artefact control for SMM control-protein annotation, biochemical, small-molecule microarray, 635/667 nm fluorescence (AID 1140); details: WGA-A647 binding, 635 nm fluorescence, higher = more signal;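 also: score merges 667 nm feature emission with signal to noise over triplicate slides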
[9] = biological target: Luciferin 4-monooxygenase (Photinus pyralis) (UniProt P08659); experiment: firefly luciferase enzyme inhibitors, primary screen, biochemical, luminescence, purified enzyme, 2006 set (AID 1141); details: SteadyGlo luminescence, 30 min, higher = more signal, called active from +8 up or from −8 down;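 also: cell-free assay with purified firefly luciferase at 100 ng per well in PBS; test concentration not given here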
Sequence of Luciferin 4-monooxygenase (Photinus pyralis) (P08659 whole entry, looked up): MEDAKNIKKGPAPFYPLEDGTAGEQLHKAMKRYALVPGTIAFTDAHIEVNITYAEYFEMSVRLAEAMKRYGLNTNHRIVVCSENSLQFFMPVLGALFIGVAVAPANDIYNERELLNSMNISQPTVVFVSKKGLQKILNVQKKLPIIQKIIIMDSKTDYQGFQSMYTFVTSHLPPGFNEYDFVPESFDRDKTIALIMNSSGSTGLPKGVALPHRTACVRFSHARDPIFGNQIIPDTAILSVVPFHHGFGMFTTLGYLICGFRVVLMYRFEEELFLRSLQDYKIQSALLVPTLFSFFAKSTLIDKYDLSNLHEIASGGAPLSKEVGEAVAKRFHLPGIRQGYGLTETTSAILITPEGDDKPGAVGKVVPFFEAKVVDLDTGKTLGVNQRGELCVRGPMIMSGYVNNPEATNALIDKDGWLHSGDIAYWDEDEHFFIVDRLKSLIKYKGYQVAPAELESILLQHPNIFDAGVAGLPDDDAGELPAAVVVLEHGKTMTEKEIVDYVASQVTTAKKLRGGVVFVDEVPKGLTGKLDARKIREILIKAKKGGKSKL

[10] = system: Wnt5a (protein binding on small-molecule microarray); experiment: Wnt5a binders on small-molecule microarray, primary screen, biophysical, 635/667 nm fluorescence (AID 1142); details: 635 nm fluorescence, higher = more signal;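 also: fluorescence read at 667 nm with signal to noise per printed feature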
[11] = cell viability in Huh7 cells, primary screen, cytotoxicity control for HCV replication inhibitor project, CellTiter-Glo luminescence, basal, 48 h (AID 1143); details: Huh7 HCV replicon, higher = more signal, called active from +8 up or from −8 down;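 also: Huh7 hepatoma cells carrying a hepatitis C replication reporter with no stimulus; test concentration not given here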
[12] = P. aeruginosa biofilm formation inhibitors, primary screen, PAO1 strain, BacTiter-Glo luminescence, LB-PBS (AID 1144); details: 12 h, higher = more signal
[13] = CREB reporter modulators without forskolin, primary screen, cell-based, PC12, CRE-LacZ reporter, unstimulated (AID 1145); details: no forskolin, luminescence, 4.5 h, higher = more signal, called active from +8 up or from −8 down
[14] = CREB reporter modulators under forskolin, primary screen, cell-based, PC12, CRE-LacZ reporter, forskolin-stimulated (AID 1146); details: luminescence, 4.5 h, higher = more signal, called active from +8 up or from −8 down;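 also: PC12 cells with 6xCRE LacZ reporter stimulated by forskolin 10 µM; beta-galactosidase reporter signal reflecting CREB driven transcription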
[15] = biological target: Streptavidin (Streptomyces avidinii) (UniProt P22629); experiment: streptavidin binders on small-molecule microarray, primary screen, artefact control for SMM compound annotation, biophysical, 635/667 nm fluorescence (AID 1147); details: streptavidin binding, higher = more signal;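 also: signal reflects streptavidin binding to arrayed compounds as a control protein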
Sequence of Streptavidin (Streptomyces avidinii) (P22629 whole entry, looked up): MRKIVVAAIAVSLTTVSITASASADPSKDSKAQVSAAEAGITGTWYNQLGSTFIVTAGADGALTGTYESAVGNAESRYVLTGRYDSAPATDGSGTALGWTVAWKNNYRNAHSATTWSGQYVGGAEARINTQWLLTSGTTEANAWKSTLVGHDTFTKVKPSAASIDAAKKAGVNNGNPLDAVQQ

[16] = small-molecule binders of probe aInhba, primary screen, biochemical, small-molecule microarray, 635/667 nm fluorescence (AID 1148); details: higher = more signal;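 also: score merges 667nm spot fluorescence with signal-to-noise for antibody binding to printed compounds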
Torsin-1A (Homo sapiens) [17] = biological target: Torsin-1A (Homo sapiens) (UniProt O14656); experiment: torsin A binders from cell lysate, primary screen, small-molecule microarray, wild-type, 635/667 nm (AID 1149); details: COS7 hTOR1A-WT lysate, 635 nm fluorescence, higher = more signal
Sequence of Torsin-1A (Homo sapiens) (O14656 whole entry, looked up): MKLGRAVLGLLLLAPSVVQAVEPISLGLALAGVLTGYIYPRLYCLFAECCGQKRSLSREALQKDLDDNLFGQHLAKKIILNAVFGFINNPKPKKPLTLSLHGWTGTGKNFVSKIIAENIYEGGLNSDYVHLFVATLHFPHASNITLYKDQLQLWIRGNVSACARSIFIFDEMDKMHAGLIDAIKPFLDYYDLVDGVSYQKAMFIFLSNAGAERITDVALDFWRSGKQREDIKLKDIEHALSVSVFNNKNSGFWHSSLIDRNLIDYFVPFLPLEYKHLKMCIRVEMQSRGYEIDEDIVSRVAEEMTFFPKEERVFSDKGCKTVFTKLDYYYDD

Torsin-1A (Homo sapiens) [18] = biological target: Torsin-1A (Homo sapiens) (UniProt O14656); experiment: small-molecule binders of mutant TOR1A in lysate, primary screen, cell lysate, small-molecule microarray, COS7 lysate, 635/667 nm fluorescence (AID 1150); details: COS7 hTOR1A mutant lysate, 635 nm fluorescence, higher = more signal;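 also: score pools 667 nm emission and signal to noise measuring lysate protein binding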
[19] = system: Sonic hedgehog protein (Shh); experiment: small-molecule binders of Shh protein, primary screen, biochemical, small-molecule microarray, 635/667 nm fluorescence (AID 1151); details: small-molecule microarray binding, 635 nm fluorescence; higher = more signal;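 also: Shh protein binding to compounds spotted on small-molecule microarray slides; score combines spot fluorescence intensity with signal-to-noise across triplicate slides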

SMILES | composite z-score [1] | composite z-score [2] | composite z-score [3] | composite z-score [4] | composite z-score [5] | composite z-score [6] | z-score [7] | composite z-score (Lefty1) | composite z-score [8] | z-score [9] | composite z-score [10] | z-score [11] | z-score [12] | z-score [13] | z-score [14] | composite z-score [15] | composite z-score [16] | composite z-score (Torsin-1A (Homo sapiens) [17]) | composite z-score (Torsin-1A (Homo sapiens) [18]) | composite z-score [19]
CC(C)(C)OC(=O)CC[C@]1(C(=O)NCCN2CCOCC2)N=C(c2ccc(OCCCO)cc2)O[C@H]1c1ccccc1N=[N+]=[N-] | 2.11 | 1.15 | 0.782 | 1.04 | 0.283 | -0.104 | 0.669 | -0.595 | 1.33 | -10.8 (active) | 0.191 | -0.616 (inactive) | 0.145 (inactive) | 0.872 (inactive) | -0.55 (inactive) | 0.615 | 0.367 | 0.0272 | 1.28 | -0.299
COC(=O)Cn1c(C(=O)N2CCCC2)cc2c1C[C@H]1CN(C(=O)c3ccccc3)[C@@](Cc3ccc(F)cc3)(C(=O)OC)[C@@H]21 | 0.712 | -0.25 | 0.386 | -0.288 | 0.237 | -0.438 | 1.39 | -0.3 | 0.647 | 1.22 (inactive) | -0.164 | -1.83 (inactive) | -0.288 (inactive) | -0.182 (inactive) | 0.105 (inactive) | 1.59 | -0.123 | 0.895 | -0.137 | -0.271
C=CCN1C(=O)[C@@]2(CCC(=O)OC(C)(C)C)N=C(c3ccc(OCCCO)cc3)O[C@H]2c2ccccc21 | 2.33 | 0.909 | 1.54 | 0.652 | 1.23 | 0.898 | -0.758 | 0.319 | 0.525 | -4.58 (inactive) | 0.228 | -4.68 (inactive) | 0.324 (inactive) | 0.573 (inactive) | -2.25 (inactive) | 0.57 | 0.0588 | -0.0862 | 0.0147 | 0.832
O=C1O[C@@H](c2ccccc2)[C@@H](c2ccccc2)N2[C@@H](c3ccc(O)cc3)[C@]3(C(=O)Nc4ccc(C#CCCO)cc43)[C@@H](C(=O)Nc3nc4ccccc4s3)[C@H]12 | 0.709 | 1.23 | 0.31 | 0.682 | 1.25 | 1.01 | -2.38 | 0.531 | 0.552 | -0.155 (inactive) | 0.106 | -0.486 (inactive) | 0.422 (inactive) | -0.195 (inactive) | 1.93 (inactive) | 0.103 | 0.0471 | -0.363 | 0.897 | 0.756
COc1ccc(C(O)C2C=CC3C(=O)N(Cc4ccccc4)C(=O)C3N2n2cnnc2)c2ccccc12 (stereo not given) | 0.727 | 0.782 | 1.77 | 1.01 | 0.421 | -1.54 | -1.08 | 0.635 | 0.0261 | 1.01 (inactive) | -0.795 | -3.64 (inactive) | 0.038 (inactive) | -0.126 (inactive) | -0.138 (inactive) | -0.677 | -0.0136 | 1.95 | 0.432 | -0.237
